Hits are enriched below; roughly 15% of the tested compounds scored in any of these assays.
VP16 counter: Gal4-VP16 reporter inhibition counter-screen | Drosophila S2 Gal4-VP16 UAS-luciferase, luminescence, 20 h | Potency, µM (top dose mostly 53.6 µM), inactives show at the highest dose activity, negative = inhibition, hits mostly inhibitors | 310,000 compounds, 3.5% hits;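 note: Gal4-VP16 expression switched on by copper sulfate through the metallothionein promoter; nearly all actives have a fitted effect of over 50% in size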
ELG1 repair inh: ELG1-dependent DNA repair inhibition. HEK293T ELG1-luciferase reporter, luminescence, 16 h; DNA damage induced by 5-fluorouridine. Potency, µM (titrated, usually from 46.1 µM), without a hit: at the top dose activity change, negative = inhibition, actives largely listed as inhibitors. 330,000 compounds, 2.3% hits; note: nearly all actives have a fitted effect of over 55% in size
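5-Fluorouridine DNA damage + compound/DMSO, 2,000 cells/well, 16 h, 37 °C/5% CO2. ONE-Glo, 30 min RT, luminescence. Readout = decrease in reporter signal.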
RORgamma inh: inhibitors of mouse ROR gamma transcriptional activity | P51450 | Potency, µM (doses to about 53.6 µM), for the others: at the top dose activity change, negative = inhibition, most hits filed as inhibitors | Drosophila S2 Gal4-RORgamma UAS-luciferase reporter, 20 h | 310,000 compounds, 5.4% hits; note: nearly all actives have a fitted effect of over 60% in size
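ROR gamma transcriptional activity was tracked as Gal4-UAS luciferase output in stably transfected Drosophila Schneider cells, with compound added 1 hr before 700 uM copper sulfate induction and a 20 hr ambient-temperature incubation.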
DT40 TDP1 no CPT: qHTS for Inhibitors of human tyrosyl-DNA phosphodiesterase 1 (TDP1): qHTS in cells in absence of CPT; DT40 Tdp1-/- hTDP1 cells, no CPT, ATP luminescence, 48 h; Potency, µM (top dose mostly 46.2 µM), inactives show top-dose activity change, negative = growth inhibition, most hits filed as inhibitors; 420,000 compounds, 15% hits; note: nearly all actives have a fitted effect of over 55% in size
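Chicken DT40 Tdp1-/- cells stably complemented with human TDP1 were seeded at 400 cells/well with DMSO in place of 20 nM camptothecin. After compound pinning, cells grew at least 48 hr at 37 °C; viability read by CellTiter-Glo luminescence.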
TDP1 cell CPT: growth inhibition of DT40 Tdp1-/-;hTDP1 cells with camptothecin (screen for TDP1 inhibitors); chicken DT40 Tdp1-/-;hTDP1 cells + 20 nM CPT, ATP luminescence, 48 h; Potency, µM (doses to about 46.2 µM), for the others: at the highest dose activity change, negative = growth inhibition, hits mostly inhibitors; 420,000 compounds, 12% hits; AID 686979; note: nearly all actives have a fitted effect of over 55% in size
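Cell growth measured by CellTiter-Glo luminescence after a minimum 48 h, 37 C compound exposure with 20 nM CPT in Tdp1-knockout DT40 cells stably expressing hTDP1, seeded 400/well; qHTS titration format.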
ALOX12 inh: blocks human arachidonate 12S-lipoxygenase; purified 12hLO, xylenol orange hydroperoxide absorbance; Potency, µM (doses to about 108 µM), for inactives: top-dose activity change, negative = inhibition, most hits filed as inhibitors; 580,000 compounds, 1.1% hits
Target sequence (P18054 whole entry, looked up): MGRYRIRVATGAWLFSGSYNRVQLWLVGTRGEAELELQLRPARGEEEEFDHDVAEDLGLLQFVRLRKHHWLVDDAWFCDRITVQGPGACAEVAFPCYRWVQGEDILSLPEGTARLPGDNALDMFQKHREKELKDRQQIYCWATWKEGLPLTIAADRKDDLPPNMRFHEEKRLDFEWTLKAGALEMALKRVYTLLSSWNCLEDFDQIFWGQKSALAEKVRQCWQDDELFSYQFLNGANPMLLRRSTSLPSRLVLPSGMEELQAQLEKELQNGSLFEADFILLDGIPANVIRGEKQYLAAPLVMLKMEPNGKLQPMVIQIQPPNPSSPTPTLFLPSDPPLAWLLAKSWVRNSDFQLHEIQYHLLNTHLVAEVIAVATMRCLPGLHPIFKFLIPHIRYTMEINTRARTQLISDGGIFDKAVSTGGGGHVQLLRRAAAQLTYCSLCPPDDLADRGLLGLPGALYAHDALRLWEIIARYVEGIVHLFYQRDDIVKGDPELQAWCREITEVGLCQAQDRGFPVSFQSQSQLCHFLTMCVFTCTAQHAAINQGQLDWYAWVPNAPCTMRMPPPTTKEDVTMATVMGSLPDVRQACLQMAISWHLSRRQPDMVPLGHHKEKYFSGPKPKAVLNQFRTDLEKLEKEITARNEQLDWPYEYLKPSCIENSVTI
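Hydroperoxide product was detected by ferrous iron/xylenol orange as the 573 to 405 nm absorbance ratio. Arachidonic acid at 40 uM (final) was turned over for 30 min at room temperature by 150 nM human 12hLO, pH 7.0 Hepes buffer, after 15 min compound preincubation.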
Starred values were filed as active, the others as inactive; [ ] = another dose, or the depositor's remark. Calls come from the whole dose curve; as a rule, active = well fitted curve in the direction sought with a large enough effect; inconclusive = small, poorly fitted or top-dose-only effect, or another doubt; inactive = no such curve, though single readings can be large; an effect the other way counts as inactive or inconclusive. % is set by controls: 0 for no effect and ±100 for the full control effect; potency is the fitted concentration of half-maximal effect.

CCCCCOc1c(Cl)cc(C(=O)N(Cc2ccc(C)o2)C2CCS(=O)(=O)C2)cc1Cl (centres undefined) was read as DT40 TDP1 no CPT 16µM*, TDP1 cell CPT 18µM* and ALOX12 inh -51%.
For Cc1ccc(-n2nc3c(=O)n(CCCC(=O)NCCc4ccccc4Cl)nc(C)c3c2C)cc1 the results were DT40 TDP1 no CPT 15µM*, TDP1 cell CPT 8.2µM* and ALOX12 inh 3%.
For Cc1ccc2nc(-c3ccc(SCC(=O)Nc4nc(C)cs4)nc3)[nH]c2c1 the results were VP16 counter inconclusive, ELG1 repair inh inconclusive, RORgamma inh 0%, DT40 TDP1 no CPT 10µM*, TDP1 cell CPT 18µM* and ALOX12 inh -12%.
`Cc1cccc(NC(=O)CCc2c[nH]c3ccccc23)c1` gave ALOX12 inh -24%.
CCc1ccc(C(=O)Nc2nc3ccccc3[nH]2)cc1 was read as VP16 counter 4µM*, ELG1 repair inh inconclusive, RORgamma inh 2.2µM*, DT40 TDP1 no CPT 12µM*, TDP1 cell CPT 18µM* and ALOX12 inh 3%.
Screening CCN(c1cccc(C)c1)C(CNS(=O)(=O)c1ccccc1)c1ccccc1 (centres undefined) returned DT40 TDP1 no CPT inconclusive, TDP1 cell CPT inconclusive and ALOX12 inh -12%.
Screening CN(Cc1ccco1)c1nc(-c2cccnc2)nc2ccccc12 returned VP16 counter -7%, RORgamma inh -28%, DT40 TDP1 no CPT inconclusive, TDP1 cell CPT inconclusive and ALOX12 inh -11%.
Screening C/C(CC(=O)Nc1ccc(N(C)C)cc1)=N\NC(=O)c1ccc(Cl)cc1Cl returned VP16 counter -11%, ELG1 repair inh 18%, RORgamma inh 11µM*, DT40 TDP1 no CPT -5%, TDP1 cell CPT -25% and ALOX12 inh 1%.
COc1ccc(/C=N/n2cnnc2SCc2ccccc2)cc1 was read as VP16 counter -8%, ELG1 repair inh 6%, RORgamma inh 25%, DT40 TDP1 no CPT 21µM*, TDP1 cell CPT inconclusive and ALOX12 inh -5%.
`CN1CCN(c2ccc3ncc(Nc4ccc(OC(F)(F)F)cc4)n3n2)CC1` gave ALOX12 inh 46%[176 µM].
For Cn1c(C(=O)NCCN2CCN(Cc3ccccc3)CC2)cc2c(=O)n(C)c3ccccc3c21 the results were VP16 counter -4%, ELG1 repair inh 26%, RORgamma inh -7%, DT40 TDP1 no CPT 23µM*, TDP1 cell CPT 23µM* and ALOX12 inh 332%.
For COc1ccc(-c2cc(C(=O)OC(C)C)c3ccccc3n2)cc1 the results were ALOX12 inh -14%.
CCN(CC)C(=O)COC(=O)c1cc(-c2ccco2)nc2ccccc12 was read as VP16 counter 2%, ELG1 repair inh 4%, RORgamma inh 23%, DT40 TDP1 no CPT inconclusive, TDP1 cell CPT inconclusive and ALOX12 inh inconclusive.
Screening COc1ccc(NS(=O)(=O)c2cccc(C(=O)NNC(=O)c3cc(C)oc3C)c2)cc1 returned VP16 counter -1%, ELG1 repair inh -1%, RORgamma inh 2%, DT40 TDP1 no CPT inconclusive, TDP1 cell CPT -23% and ALOX12 inh -22%.
Cc1cccc(NC(=S)NNC(=O)c2ccccc2OC(F)F)c1 was read as VP16 counter inconclusive, ELG1 repair inh -9%, RORgamma inh inconclusive, DT40 TDP1 no CPT 29µM*, TDP1 cell CPT 23µM* and ALOX12 inh 1%.
`CN(C)CC(=O)N1Cc2ccccc2CC2(CCN(Cc3ccccc3)C2)C1` (centres undefined) gave ALOX12 inh 0%[6.33 µM].
Cc1ccc(NC(=O)COc2cccc(-n3cnnn3)c2)cc1S(=O)(=O)N1CCOCC1 was read as ELG1 repair inh inconclusive, DT40 TDP1 no CPT 23µM*, TDP1 cell CPT inconclusive and ALOX12 inh -3%.
`CC1(Cc2ccccc2Cl)C(=O)Nc2ccc(OC(F)(F)F)cc21` (centres undefined) gave DT40 TDP1 no CPT inconclusive, TDP1 cell CPT 23µM* and ALOX12 inh inconclusive.
Screening CC1=CC(=NOC(=O)/C=C/c2ccccc2)C=C(C)C1=O returned VP16 counter inconclusive, ELG1 repair inh 4%, RORgamma inh inconclusive, DT40 TDP1 no CPT 13µM*, TDP1 cell CPT 21µM* and ALOX12 inh 2%.
`CC(C)=CCC/C(C)=C/CNC(=O)C[C@H]1C[C@H](C(=O)N2CCOCC2)[C@@]2(C)c3[nH]c4ccc(Cl)cc4c3CCN2C1=O` gave ELG1 repair inh inconclusive, DT40 TDP1 no CPT inconclusive, TDP1 cell CPT 23µM* and ALOX12 inh inconclusive.
Cn1c(=O)c(-c2cc(F)cc(F)c2)nc2cnc(Nc3ccccc3)nc21 was read as VP16 counter inconclusive, RORgamma inh 10µM*, DT40 TDP1 no CPT inconclusive, TDP1 cell CPT inconclusive and ALOX12 inh 27%.
`O=C(Nc1cc(Cl)ccc1Cl)C1CC(=O)N(c2ccccc2)C1` (centres undefined) gave VP16 counter 0%, ELG1 repair inh 0%, RORgamma inh -34%, DT40 TDP1 no CPT -7%, TDP1 cell CPT -4% and ALOX12 inh -24%.
For Cc1nc(CCNC(=O)c2cccs2)cs1 the results were VP16 counter 2%, ELG1 repair inh 28%, RORgamma inh -28%, DT40 TDP1 no CPT -1%, TDP1 cell CPT 0% and ALOX12 inh 10%.
For CCNC(=O)COc1ncnc2ccc(Br)cc12 the results were ALOX12 inh -47%.
`CC(SC1=Nc2ccccc2C2CC=NN12)C(=O)NC1(C#N)CCCCC1` (centres undefined) gave ELG1 repair inh 15%, DT40 TDP1 no CPT 23µM*, TDP1 cell CPT 12µM* and ALOX12 inh 4%.
CCO[C@@H]1OC(C(=O)N2CCN(C)CC2)=C[C@H](c2ccc(C(F)(F)F)cc2)[C@H]1CCCO was read as VP16 counter -14%, ELG1 repair inh 18%, RORgamma inh -9%, DT40 TDP1 no CPT -10%, TDP1 cell CPT -23% and ALOX12 inh -11%.
For Cc1ccc(Cn2c(Sc3nccc(C)n3)nc3c2c(=O)[nH]c(=O)n3C)cc1 the results were VP16 counter 0%, ELG1 repair inh inconclusive, RORgamma inh 12%, DT40 TDP1 no CPT inconclusive, TDP1 cell CPT -28% and ALOX12 inh -2%.
For CCc1ccc(NC(=O)COC(=O)C2(c3ccc(Cl)cc3)CCCC2)cc1 the results were VP16 counter inconclusive, ELG1 repair inh -12%, RORgamma inh 37%, DT40 TDP1 no CPT 21µM*, TDP1 cell CPT 21µM* and ALOX12 inh -18%.
`O=C(CCC1CCN(C(=O)c2ccccc2)CC1)NCCCN1CCOCC1` gave ALOX12 inh 19%.
CN(C)c1nc(NCc2ccccc2)nc(N/N=C/c2ccc3c(c2)OCO3)n1 was read as VP16 counter inconclusive, ELG1 repair inh inconclusive, RORgamma inh 7.9µM*, DT40 TDP1 no CPT 16µM*, TDP1 cell CPT inconclusive and ALOX12 inh -1%.
